# Screening results (PubChem)
# A selection: hits, their analogues and other compounds. The true share with any hit is near 3.5%.
# TEAD-YAP inh = TEAD-YAP interaction inhibition | HEK-TIYL cells, TEAD-Gal4/YAP UAS-luciferase luminescence | 1.4% of 640,000 active | inhibition, % at 9.12 µM; in the data active = inhibition above about 32%;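 note: 0% = median of test compound wells and 100% = reference inhibitor wells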
# GPR151 ag = human GPR151 activation. Q8TDV0. PathHunter beta-arrestin GPR151 cells, luminescence. activation, % at 11.2 µM. 1% of 650,000 active. AID 1508602; in the data active = activation above about 4.9%;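 note: 0% = median of compound wells and 100% = cells with positive control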
# MITF primary = inhibitors of human MITF; 0.91% of 650,000 active; O75030; AlphaScreen MITF homodimerization, bead proximity signal; inhibition, % at 2.6 µM; in the data active = inhibition above about 50%;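 note: 0% = vehicle wells with protein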
# Target sequence (O75030 whole entry, looked up): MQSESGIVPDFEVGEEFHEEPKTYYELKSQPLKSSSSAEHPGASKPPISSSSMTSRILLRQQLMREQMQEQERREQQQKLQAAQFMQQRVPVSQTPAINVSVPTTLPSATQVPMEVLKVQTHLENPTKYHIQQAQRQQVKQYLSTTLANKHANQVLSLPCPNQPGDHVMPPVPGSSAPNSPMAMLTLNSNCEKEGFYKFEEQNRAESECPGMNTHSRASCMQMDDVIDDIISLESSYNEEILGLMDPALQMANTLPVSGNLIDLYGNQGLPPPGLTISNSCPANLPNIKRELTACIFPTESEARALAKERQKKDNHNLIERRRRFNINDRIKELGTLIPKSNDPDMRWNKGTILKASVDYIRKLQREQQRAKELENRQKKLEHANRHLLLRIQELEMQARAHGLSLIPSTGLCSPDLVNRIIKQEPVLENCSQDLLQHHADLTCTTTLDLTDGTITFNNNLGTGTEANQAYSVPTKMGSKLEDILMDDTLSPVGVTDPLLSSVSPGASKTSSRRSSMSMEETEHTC
# FBW7 act = human FBW7 E3 ligase activation, primary screen; Q969H0; AlphaScreen FBW7–phospho-cyclin E peptide binding, activator screen; normalized activity (activation), % at 26.1 µM; 0.13% of 650,000 active; AID 1259310; in the data active = normalized activity above about 1.9%;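 note: purified mutant Fbw7 with reduced substrate affinity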
# MITF confirm = human MITF inhibition, confirmation; inhibition, % at 2.6 µM; 16% of 4,700 active; shares compounds with MITF primary; AID 1259372; AlphaScreen MITF homodimerization, biotin/His-MITF beads;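 active = inhibition above a cutoff derived from the DMSO control wells, cut at about 28% in these data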;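 note: 0% = MITF dimer wells with DMSO only; inhibitors lower the bead chemiluminescence by keeping MITF from dimerizing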
# AlphaScreen DR = counter-screen: compounds optically interfering with AlphaScreen; AID 1259373; AlphaScreen optical interference counterscreen, cell-free; shares compounds with MITF primary; IC50, µM; 6% of 480 active; call rule not given here
# AlphaScreen intf2 = AlphaScreen optical interference, counter-screen; shares compounds with MITF primary; LysRS AlphaScreen counterscreen, signal interference, triplicate; inhibition, % at 2.6 µM; 7.6% of 4,700 active; AID 1259376;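 active = inhibition above a cutoff derived from the DMSO control wells, cut at about 30% in these data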
# Starred values were filed as active, the others as inactive; . = not tested or not shown.
SMILES,TEAD-YAP inh,GPR151 ag,MITF primary,FBW7 act,MITF confirm,AlphaScreen intf2,others
CC1(C)C2CC=C(COCC(O)CN3CCN(Cc4ccc5c(c4)OCO5)CC3)C1C2 (stereo not given),4.4,3.1,70.5*,-0.3,2.1,1.9,
COc1cccc(C(=O)N2CCN(Cc3ccccn3)CC2)c1,-8.3,-0.5,92.2*,0.1,-11.0,1.3,
N=C1S/C(=C\c2ccco2)C(=O)N1c1nonc1N,-43.3,-1.3,81.8*,-0.4,59.5*,2.3,AlphaScreen DR=>7.04
COCCCNC(=S)NNC(=O)CCNS(=O)(=O)c1ccccc1F,3.2,2.2,2.6,-0.1,.,.,
CN(C)CCCN(CCCN(C)C)Cc1ccc(Br)cc1,2.5,0.1,53.8*,0.1,-0.7,8.0,
O=C(NCCCNCCCNC(=O)c1ccc(/C=N/O)nc1)c1ccc(/C=N/O)nc1,-3.2,1.4,68.7*,-0.7,49.0*,100.3*,
CC(C(=O)N1CCCC1)N1CCN(C(c2ccccc2)c2ccccc2)CC1 (stereo not given),1.1,-1.7,84.8*,-0.2,4.6,15.4,
Cc1cc(C)c(OCC(O)CN2CCN(Cc3ccc4c(c3)OCO4)CC2)c(C)c1 (stereo not given),-1.0,-1.0,51.9*,-0.2,-4.6,-6.6,
COc1cccc(OC)c1OCCN1CCNCC1,-7.3,0.2,2.9,-0.1,.,.,
O=C(NCc1ccccc1)NC1(C(=O)N2CCCC2)CCCCC1,-1.3,-1.4,67.5*,-0.7,9.4,31.7*,
COC(=O)Nc1ccc(OC)cc1OC,1.3,-1.6,3.7,-0.1,.,.,
Cc1ccc(OCCN)c(Br)c1,-1.3,1.5,2.6,0.4,.,.,
c1ccc(-c2nnc3ccc(SCc4cccnc4)nn23)cc1,5.4,0.4,-1.1,-0.2,.,.,
O=C(NCC1CCCN(C(=O)C2=CCCC2)C1)c1ccccc1Cl (stereo not given),-19.9,-1.4,-12.0,-0.1,.,.,
CCCOc1ccc(C(=O)Nc2ccc3nn(-c4ccc(C)cc4)nc3c2)cc1,1.2,0.7,-8.7,-0.2,.,.,
OC(COC1CCCc2ccccc21)CN1CCN(Cc2ccc3c(c2)OCO3)CC1 (stereo not given),-4.7,0.5,80.0*,-0.4,11.9,10.4,
O=S(=O)(c1ccc(F)cc1)N1CCC(O)(c2cccnc2)CC1,-1.4,-0.9,71.8*,-0.3,11.6,17.1,
Cc1ccc2nc(C)c(C(=O)NCc3ccc(C)o3)n2c1,4.7,1.1,12.2,0.3,.,.,
CCOc1cccc(OCCCN2CCN(CC)CC2)c1,-2.2,-2.1,73.7*,0.0,17.7,15.9,
CC(=O)c1[nH]c(C)c(C(=O)N2CCc3ccccc32)c1C,5.2,3.5,6.3,0.1,.,.,
NC(=O)c1ccc(NC(=O)COC(=O)c2c3c(nc4ccccc24)CCCCC3)cc1,2.6,3.2,-5.6,-0.2,.,.,
COc1cc(OC)c([N+](=O)[O-])cc1/C=C1\C(=O)NC(=O)N(c2ccc(C)cc2)C1=O,-2.7,-0.4,5.9,0.0,.,.,
CN(C)CCNCCOc1ccc2ccccc2c1Br,-2.9,-0.7,58.5*,0.7,2.3,17.6,
CN1CCN(CCOCCOc2ccc(C(C)(C)C)cc2)CC1,2.8,0.6,65.3*,-0.1,3.9,19.4,
CCOc1ccccc1Nc1nnc(SCC(=O)Nc2ccc3c(c2)OCO3)s1,-6.5,-3.0,2.6,0.0,.,.,
SMILES,TEAD-YAP inh,GPR151 ag,MITF primary,FBW7 act,MITF confirm,AlphaScreen intf2,others
CC1CN(Cc2ccccc2Br)CC(C)O1 (stereo not given),0.0,-1.0,67.2*,-0.1,1.4,3.5,
Cc1c(C(=O)c2ccccc2)oc2ccc(NC(=O)c3cccs3)cc12,-54.2,-1.5,5.2,-0.2,.,.,
COc1ccc(Oc2nc3c(C)cccn3c(=O)c2/C=C(\C#N)C(=O)N2CCOCC2)cc1,15.3,0.4,9.0,0.0,.,.,
CN1CCN(CCCCOc2cccc(C=O)c2)CC1,-2.0,1.1,61.1*,-0.1,5.9,16.9,
CC(C)NC(=O)NC(=O)CSc1nnc(N)s1,-3.1,0.0,63.6*,0.0,1.4,-2.7,
CCOc1ccc2nc(NC(=O)CSc3ncccc3C(=O)O)sc2c1,-21.6,-2.1,-2.4,-0.1,.,.,
CN1CCCN(Cc2coc3c(Cl)cc(Cl)cc3c2=O)CC1,-8.5,0.5,55.3*,-0.1,-11.1,-3.1,
CCCCOc1cccc(OCCCN2CCN(C)CC2)c1,5.5,0.2,-7.6,0.2,.,.,
Cc1ccccc1CN1CCC2(CCC(CNC(=O)CCc3cccnc3)O2)CC1 (stereo not given),3.3,0.3,-7.9,0.1,.,.,
O=C1c2cccnc2C(=O)N1c1ccccc1,-9.5,-0.4,70.1*,0.0,-15.5,17.9,
NC(=O)c1sc2nc3c(c(-c4ccco4)c2c1N)CC/C3=C\c1ccco1,1.1,-2.0,117.1*,-0.4,110.4*,89.6*,
CC1(C)CCCC2=C1CC(C(=O)O)C(C(=O)N1CCCCC1)C2 (stereo not given),-1.0,-0.3,84.7*,0.1,3.4,12.2,
CC(C)n1c(N2CCc3ccccc3C2)nc2c(NCCO)ncnc21,-15.2,-1.9,1.3,0.0,.,.,
O=C(NCCCn1ccnc1)C(=O)NCC1OCCCN1S(=O)(=O)c1ccccc1 (stereo not given),-2.4,2.9,65.6*,-1.5,34.6*,44.9*,
CC1CCN(C2CCN(Cc3ccc([N+](=O)[O-])cc3)CC2)CC1,13.9,-0.7,60.2*,-0.1,-5.4,-1.9,
COc1ccc(-c2cnc3ccc(NC4CCOCC4)nn23)cn1,9.3,-0.1,11.2,0.4,.,.,
O=C(CSc1nc2cc(C(=O)NCC3CCCO3)ccc2c(=O)n1Cc1ccco1)Nc1ccccc1Cl (stereo not given),3.2,-1.2,26.3,0.3,.,.,
COc1ccc(C(=O)N2CCN(Cc3ccc4c(c3)OCO4)CC2)cc1,-2.9,-0.3,54.7*,-0.1,4.0,13.8,
COc1ccccc1N1CCN(C(=O)CN2CCN(C)CC2)CC1,13.9,4.6,54.4*,0.3,1.8,-0.9,
Cc1ccc(C(C)C)cc1OCCOCCN1CCNCC1,-7.5,0.4,70.6*,-0.2,11.5,-0.2,
COc1ccc(Cc2nnc(N/N=C/c3cccc([N+](=O)[O-])c3)[nH]c2=O)cc1OC,-0.9,-1.0,-9.5,0.2,.,.,
O=C1c2cccnc2C(=O)N1c1ccc(F)cc1,3.1,0.8,51.0*,-1.0,2.2,15.4,
CCN1CCN(CCCCOc2ccc(C#N)cc2)CC1,5.1,-0.9,65.9*,-0.4,4.1,13.3,
O=C(/C=C/c1ccco1)N1CCN(Cc2nc3ccccc3n2Cc2ccccc2)CC1,-21.7,-0.3,60.4*,-0.6,11.6,29.1,
CN(C)c1ccc(C(=O)N2N=C(C(F)F)CC2(O)C(F)F)cc1 (stereo not given),-6.2,-0.6,-1.5,-0.1,.,.,
COc1cc(CN2CCN(Cc3cccc4ccccc34)CC2)c([N+](=O)[O-])cc1OC,-15.4,2.3,70.1*,-0.2,11.9,0.1,
C/C(=N\NC(=O)c1cc(-c2ccccc2Cl)n[nH]1)c1ccc(O)cc1,16.8,-1.1,2.2,0.1,.,.,
